Data on 5 compounds can be found in PubChem BioAssay (NCI).

SMILES strings stand for the structures. “And” between values parts separate entries of the source, which are not always exact repeats. Identical values can stand only once. About 83,000 compounds went through this panel and 20% of them were active in at least one assay; those are over-represented in the sample as a whole.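 96-well plates, one dose, 48 hours. Percent growth reported; active if below 10.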 The source made the active and inactive calls.

Experiment in all cases: NCI-60 one-dose screen, 48 h (100 = growth as untreated, 0 = no growth, -100 = all killed)
Details in all cases: 10 µM unless noted

The test system of test [1] is NCI-H23 lung.
Test [2] has as its system NCI-H226 lung.
Test [3] concerns NCI-H322M lung.
Test [4] concerns NCI-H460 lung.
Test [5] relates to HOP-92 NSCLC.
Test [6] has as its system NCI-H522 lung.
For test [7], the system named is A549/ATCC NSCLC.
The subject of test [8] is 786-0 renal.
Test [9] deals with COLO 205 colon.
Test [10] has as its system DU-145 prostate.
Test [11] concerns K-562 leukemia.
In test [12] the test system is MALME-3M melanoma.
Test [13] deals with MDA-MB-231 breast.
Test [14] deals with RXF 393 renal.
For test [15], the system named is SF-268 CNS.
The test system of test [16] is SF-539 CNS.
Test [17] concerns UACC-257 melanoma.
For test [18], the system named is M14 melanoma.
In test [19] the test system is SF-295 CNS.
Test [20] relates to HOP-62 NSCLC.

As to `O=C(Cc1cccc2ccccc12)N/N=C/c1ccc2c(c1)CCC2`, the growth in [1] is 88.5% (inactive); in [2] it was 97.3% (inactive); in test [3], 84.3% (inactive); in test [4] it was 81.5% (inactive); in test [5], 92.9% (inactive); in test [6] it was 23.5% (inactive). The growth in test [7] was 65.8% (inactive); in [8] it was 88% (inactive); in test [9], 82% (inactive); in [10], 96.6% (inactive); in [11], 17.3% (inactive); in test [12], 63.6% (inactive). Moreover, the growth is 75% (inactive) in test [13]; 86% (inactive) in test [14]; 82.3% (inactive) in [15]; 83% (inactive) in test [16]; 87.3% (inactive) in test [17]; 77.9% (inactive) in [18].

For the compound `O=C1C2=C(C(=O)c3ccccc31)C(O)(S(=O)(=O)O)C(O)(S(=O)(=O)O)C1N=CC=CC21` (centres undefined), the growth in test [1] was 31.8% (inactive) and 20.8% (inactive); in test [2], 57% (inactive) and 68.1% (inactive); in test [3] it was 44.8% (inactive) and 16.8% (inactive); in test [4], 12.2% (inactive) and 4.17% (active); in test [5], -2.69% (active); in [6], 24.8% (inactive) and -11.8% (active). The growth in test [7] is 35.8% (inactive) and 22.1% (inactive); in test [8] it was 32.7% (inactive) and 20.3% (inactive); in [9], 50.3% (inactive); in [10], 64.2% (inactive) and 48% (inactive); in test [11] it was 13.5% (inactive) and 40% (inactive); in test [12], 73% (inactive) and 62.1% (inactive). The growth is 58.3% (inactive) and 47.6% (inactive) in test [13]; 76.7% (inactive) and 58.1% (inactive) in test [14]; 52.2% (inactive) and 36.5% (inactive) in test [15]; 6.52% (active) and 15.4% (inactive) in [19]; 25.4% (inactive) and 20.8% (inactive) in test [16]; 71.4% (inactive) and 35.3% (inactive) in [17]. In [18], the growth was 42.9% (inactive).

`CCN(CC)CCC(CNc1c2ccc([N+](=O)[O-])cc2nc2cc(OC)c(OC)cc12)c1ccccc1` (centres undefined): the growth in [2] was -65.3% (active) and -61.1% (active); in [3], -39.9% (active) and -76.5% (active); in [20] it was -9.52% (active) and -86.4% (active); in test [4] it was 6.85% (active) and -100% (active); in [5] it was -42.2% (active); in test [6], -45% (active) and -79.4% (active). Moreover, the growth was -6.05% (active) and -93.9% (active) in test [7]; -74.2% (active) and -91.6% (active) in test [8]; -49.7% (active) and -100% (active) in test [9]; -85.2% (active) and -100% (active) in [10]; -18.8% (active) in test [11]; -80.1% (active) and -89.1% (active) in [12]. Besides, the growth in test [13] was -58.4% (active) and -94.9% (active); in test [14], -89.8% (active); in test [15], -48.5% (active) and -98.7% (active); in test [19] it was 3.98% (active) and -90.3% (active); in test [16], -86.9% (active) and -100% (active); in test [17], -41.2% (active) and -97.1% (active). Besides, in [18], the growth is -63.2% (active) and -97.4% (active).

In the case of `CC(=O)Nc1ccc(O)cc1`, the growth is 99.3% (inactive) and 112% (inactive) and 102% (inactive) in [1]; 92.9% (inactive) and 106% (inactive) and 112% (inactive) in test [2]; 108% (inactive) and 111% (inactive) and 102% (inactive) in test [3]; 109% (inactive) and 105% (inactive) and 108% (inactive) in [4]; 80.3% (inactive) and 120% (inactive) in [5]; 94.3% (inactive) and 47% (inactive) in test [6]. In addition, the growth was 96.9% (inactive) and 122% (inactive) and 108% (inactive) in [7]; 99.5% (inactive) and 106% (inactive) and 103% (inactive) in [8]; 105% (inactive) and 116% (inactive) and 101% (inactive) in [9]; 103% (inactive) and 113% (inactive) and 118% (inactive) in test [10]; 107% (inactive) and 83.2% (inactive) and 106% (inactive) in test [11]; 100% (inactive) and 1.98% (active) and 142% (inactive) in test [12]. Moreover, the growth in [13] was 101% (inactive) and 119% (inactive) and 92.4% (inactive); in test [14] it was 108% (inactive) and 129% (inactive); in [15] it was 100% (inactive) and 106% (inactive) and 105% (inactive); in [19], 89.9% (inactive) and 94.1% (inactive) and 107% (inactive); in [16], 104% (inactive) and 95.4% (inactive) and 103% (inactive); in test [17] it was 98.3% (inactive) and 155% (inactive) and 107% (inactive). Also, the growth in [18] was 97.2% (inactive) and 123% (inactive) and 109% (inactive).

With `CC(C)Cc1ccc(C(C)C(=O)NCc2ccc(Cn3c(=O)sn(CCCCl)c3=O)cc2)cc1` (centres undefined), the growth in test [2] was 106% (inactive) and 32.6% (inactive); in [3], 101% (inactive) and 73.9% (inactive); in test [20], 105% (inactive) and -38.5% (active); in test [4], 105% (inactive) and 40.2% (inactive); in test [5], 105% (inactive) and -77.6% (active); in [6], 85.5% (inactive) and -52.3% (active). Also, the growth in test [7] is 101% (inactive) and -20.1% (active); in test [8] it was 101% (inactive) and -71.6% (active); in test [9], 66.8% (inactive) and -65% (active); in test [10], 95% (inactive) and -78% (active); in test [11], 2.16% (active); in [12], 110% (inactive) and -74.2% (active). The growth was 104% (inactive) and -77.2% (active) in test [13]; -94.2% (active) in test [14]; 84.8% (inactive) and -40.3% (active) in test [15]; 97.9% (inactive) and 53.7% (inactive) in [19]; 104% (inactive) and -90.3% (active) in test [16]; 94.4% (inactive) and -21.2% (active) in [17]. For the same compound, the growth in test [18] is 94% (inactive) and -58.1% (active).
